Assay results reported in PubChem BioAssay (Tox21).
“And” between values parts separate entries of the source, which are not always exact repeats. Equal entries are not always repeated. Records with an inconclusive call do not appear. The source made the active and inactive calls. Unless noted, calls come from the whole dose curve; as a rule, active = well fitted curve in the direction sought with a large enough effect in the repeat runs; inconclusive = weak or mixed curves; inactive = no such curve, though single readings can be large; an effect the other way counts as inactive or inconclusive.

Assay: qHTS assay to identify small molecule antagonists of the progesterone receptor (PR) signaling pathway - cell viability counter screen (AID 1346798); note: nearly all actives have a fitted effect of over 50% in size
Conditions: PR-UAS-bla HEK293T viability, CellTiter-Glo luminescence, 16 h; series mostly up to 92.4 µM; activity change, negative = cytotoxicity: at the top concentration
In short: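 PR-UAS-bla HEK293T cells, 3,000/well in 2% charcoal-stripped FBS medium, dosed with compounds plus R5020 agonist and incubated 16 h at 37C. Viability then measured in the same wells by CellTiter-Glo luminescence after 30 min at RT.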
% is set by controls: 0 for no effect and ±100 for the full control effect; potency is the fitted concentration of half-maximal effect.

Compound | activity change, negative = cytotoxicity | Potency
O=C(O)CCn1c2c(c3ccccc31)C[C@H](NS(=O)(=O)c1ccc(F)cc1)CC2 | 5.32% [at 42.5 µM] (inactive) | 
CCN(CC)c1ccc(N)cc1 |  | 44.5 µM (active)
C=C/C=C/C=C/CCCCC | 13.8% [at 18.9 µM] (inactive) | 
O=C1C=CC(=O)N1c1ccccc1 |  | 68.6 µM (active)
C=CC(C)C#N (configuration not stated) | -4.13% (inactive) | 
CCCCCCCC/C=C\CCCCCCCC(=O)OCCOC(=O)CCCCCCC/C=C\CCCCCCCC | -18.4% (inactive) | 
C=CC(=C)CCC=C(C)C |  | 54.5 µM (active)
CSc1ccc2c(c1)N(CCC1CCCCN1C)c1ccccc1S2 (configuration not stated) |  | 21.6 µM (active) and 23.7 µM (active)
CCCCCCCCCCCCCC[n+]1ccccc1 |  | 54.5 µM (active)
Clc1ccccc1CN1CCc2sccc2C1 | -29.2% [at 42.5 µM] (inactive) | 
C[Si](C)(C)Cl | -0.144% (inactive) | 
C=C(c1ccc(C(=O)O)cc1)c1cc2c(cc1C)C(C)(C)CCC2(C)C |  | 54.5 µM (active)
CCc1ccc(O)c(C(C)(C)C)c1 | 0.213% (inactive) | 
C[C@H]1O[C@@H](O[C@H]2[C@@H](O)C[C@H](O[C@H]3[C@@H](O)C[C@H](O[C@H]4CC[C@@]5(C)[C@H](CC[C@@H]6[C@@H]5C[C@@H](O)[C@]5(C)[C@@H](C7=CC(=O)OC7)CC[C@]65O)C4)O[C@@H]3C)O[C@@H]2C)C[C@H](O)[C@@H]1O |  | 86.4 nM (active) and 121 nM (active)
Cc1cccc(C)c1NC(=O)CN1CCN(CCCC(c2ccc(F)cc2)c2ccc(F)cc2)CC1 |  | 29.8 µM (active)
CN(Cc1cc(Br)cc(Br)c1N)C1CCCCC1 | -18.5% [at 42.5 µM] (inactive) | 
CCC(C)c1cc([N+](=O)[O-])cc([N+](=O)[O-])c1OC(=O)OC(C)C (configuration not stated) | -5.29% (inactive) | 
CC(=O)Nc1ccc(O)cc1 |  | inactive
O=C1c2c(O)ccc([N+](=O)[O-])c2C(=O)c2c([N+](=O)[O-])ccc(O)c21 |  | 24.1 µM (active)
COC(=O)[C@]1(C)CCC[C@@]2(C)[C@H]1CC=C1C=C(C(C)C)CC[C@@H]12 | 3% (inactive) | 
C[C@@H]1CC[C@H]2C(C)(C)[C@H]3C[C@@]12CC[C@@]3(C)O | -2.91% (inactive) | 
C=C1C(C)(C)[C@@]2(Cl)C(Cl)[C@]1(Cl)C(Cl)(Cl)C2(Cl)Cl (some centres not stated) |  | 67.3 µM (active)
CC(CN(C)C)CN1c2ccccc2CCc2ccccc21 (configuration not stated) |  | 21.1 µM (active)
Cc1c(-c2ccc(O)cc2)n(Cc2ccc(OCCN3CCCCCC3)cc2)c2ccc(O)cc12 |  | 33.5 µM (active)

Assay: qHTS assay to identify small molecule agonists of the progesterone receptor (PR) signaling pathway - cell viability counter screen (AID 1346799; calls by dose curve; note: nearly all actives have a fitted effect of over 45% in size)
Conditions: PR-UAS-bla HEK293T viability, CellTiter-Glo luminescence, 16 h; series mostly up to 92.4 µM; activity change, negative = cytotoxicity: at the top concentration
In short: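 Counter screen in the PR-UAS-bla HEK293T wells (2% charcoal-stripped FBS, 16 h compound exposure at 37 C) after the bla read. CellTiter-Glo added, 30 min at room temperature, luminescence read as cell viability.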

Compound | activity change, negative = cytotoxicity | Potency
Oc1ccc(-c2ccccc2)c(Cl)c1 | 19.7% (inactive) | 
COc1ccccc1OCCNCC(O)COc1cccc2[nH]c3ccccc3c12 (configuration not stated) |  | 15 µM (active)
O=C(O)CCn1c2c(c3ccccc31)C[C@H](NS(=O)(=O)c1ccc(F)cc1)CC2 | -9.56% [at 42.5 µM] (inactive) | 
c1cc(OCC2CO2)cc(OCC2CO2)c1 (configuration not stated) |  | 60.6 µM (active)
C=CC(=O)OCC(O)COc1ccccc1 (configuration not stated) | -2.18% (inactive) | 
COc1cc(C(C)C)c2c(c1)S(=O)(=O)N(COc1cc(=O)n3cccc(OCCN4CCCCC4)c3n1)C2=O | 20.1% [at 19 µM] (inactive) | 
CCCOc1sc(C(=O)N2CCC(c3cc(CN)ccc3F)CC2)c(C)c1Br |  | 19.9 µM (active)
CCN(CC)c1ccc(N)cc1 |  | 44.5 µM (active)
C=C/C=C/C=C/CCCCC | -2.82% [at 19 µM] (inactive) | 
CCCCCCCCCCCCCOP(=O)(O)O | -25.1% (inactive) | 
CC(C)N=C(N)/N=C(\N)Nc1ccc(Cl)cc1 | 0.599% [at 42.5 µM] (inactive) | 
O=C1C=CC(=O)N1c1ccccc1 |  | 61.1 µM (active)
CCCCCCCC/C=C\CCCCCCCC(=O)OCCOC(=O)CCCCCCC/C=C\CCCCCCCC | -15.1% (inactive) | 
C1CC(COCC2CO2)CCC1COCC1CO1 (configuration not stated) | 11.6% (inactive) | 
CCCCOC(=O)C(C)CC (configuration not stated) | 4.16% (inactive) | 
CSc1ccc2c(c1)N(CCC1CCCCN1C)c1ccccc1S2 (configuration not stated) |  | 27.2 µM (active) and 21.1 µM (active)
Clc1ccccc1CN1CCc2sccc2C1 | -1.17% [at 42.5 µM] (inactive) | 
C[Si](C)(C)Cl | 8.09% (inactive) | 
C=CC(C)(CCC=C(C)C)OC(=O)/C=C/c1ccccc1 (configuration not stated) | -2.72% (inactive) | 
C[C@H]1O[C@@H](O[C@H]2[C@@H](O)C[C@H](O[C@H]3[C@@H](O)C[C@H](O[C@H]4CC[C@@]5(C)[C@H](CC[C@@H]6[C@@H]5C[C@@H](O)[C@]5(C)[C@@H](C7=CC(=O)OC7)CC[C@]65O)C4)O[C@@H]3C)O[C@@H]2C)C[C@H](O)[C@@H]1O |  | 122 nM (active) and 191 nM (active)
Cc1ccc2ccc3cccc4ccc1c2c34 |  | 27.3 µM (active)
CC(=O)Nc1ccc(O)cc1 |  | inactive
C[C@@H]1CC[C@H]2C(C)(C)[C@H]3C[C@@]12CC[C@@]3(C)O | 5.4% (inactive) | 
CC(CN(C)C)CN1c2ccccc2CCc2ccccc21 (configuration not stated) |  | 16.8 µM (active)
Cc1c(-c2ccc(O)cc2)n(Cc2ccc(OCCN3CCCCCC3)cc2)c2ccc(O)cc12 |  | 29.8 µM (active)

Assay: qHTS assay to identify small molecule antagonists of the TGF-beta/Smad signaling pathway - cell viability counter screen (AID 1346824); note: nearly all actives have a fitted effect of over 50% in size
Conditions: SBE-bla HEK293T viability, CellTiter-Glo luminescence; series mostly up to 76.8 µM; viability change, negative = cytotoxic: at the top concentration
In short: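 Cytotoxicity counter-screen run in the same wells as the beta-lactamase Smad reporter read: CellTiter-Glo luminescence after 30 min at room temperature. HEK 293T SBE-bla cells had 5 hr compound exposure at 37 C with TGF-beta1 (0.25 ng/mL stock).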

Compound | viability change, negative = cytotoxic | Potency
Oc1ccc(-c2ccccc2)c(Cl)c1 | -13.8% (inactive) | 
COc1ccccc1OCCNCC(O)COc1cccc2[nH]c3ccccc3c12 (configuration not stated) | -5.28% [at 35.3 µM] (inactive) | 
c1cc(OCC2CO2)cc(OCC2CO2)c1 (configuration not stated) | 2.91% (inactive) | 
C=CC(=O)OCC(O)COc1ccccc1 (configuration not stated) | 24.1% (inactive) | 
COc1cc(C(C)C)c2c(c1)S(=O)(=O)N(COc1cc(=O)n3cccc(OCCN4CCCCC4)c3n1)C2=O | 14.4% [at 15.8 µM] (inactive) | 
CCCOc1sc(C(=O)N2CCC(c3cc(CN)ccc3F)CC2)c(C)c1Br |  | 50.4 µM (active)
C=C/C=C/C=C/CCCCC | -6.86% [at 15.8 µM] (inactive) | 
CCCCCCCCCCCCCOP(=O)(O)O | -5.72% (inactive) | 
CC(C)N=C(N)/N=C(\N)Nc1ccc(Cl)cc1 | -0.465% [at 35.3 µM] (inactive) | 
C=CC(C)C#N (configuration not stated) | 0.791% (inactive) | 
CCCCCCCC/C=C\CCCCCCCC(=O)OCCOC(=O)CCCCCCC/C=C\CCCCCCCC | 18.7% (inactive) | 
C1CC(COCC2CO2)CCC1COCC1CO1 (configuration not stated) | -5.62% (inactive) | 
CCCCOC(=O)C(C)CC (configuration not stated) | 3.69% (inactive) | 
C=CC(=C)CCC=C(C)C | 3.54% (inactive) | 
CCCCCCCCCCCCCC[n+]1ccccc1 |  | 54.9 µM (active)
C[Si](C)(C)Cl | 1.49% (inactive) | 
C=CC(C)(CCC=C(C)C)OC(=O)/C=C/c1ccccc1 (configuration not stated) | 0.903% (inactive) | 
C=C(c1ccc(C(=O)O)cc1)c1cc2c(cc1C)C(C)(C)CCC2(C)C | -3.02% [at 35.3 µM] (inactive) | 
CCc1ccc(O)c(C(C)(C)C)c1 | 7.02% (inactive) | 
Cc1cccc(C)c1NC(=O)CN1CCN(CCCC(c2ccc(F)cc2)c2ccc(F)cc2)CC1 | -26.1% [at 35.3 µM] (inactive) | 
CN(Cc1cc(Br)cc(Br)c1N)C1CCCCC1 | -27.6% [at 35.3 µM] (inactive) | 
Cc1ccc2ccc3cccc4ccc1c2c34 | -2.48% (inactive) | 
CCC(C)c1cc([N+](=O)[O-])cc([N+](=O)[O-])c1OC(=O)OC(C)C (configuration not stated) | -19.3% (inactive) | 
O=C1c2c(O)ccc([N+](=O)[O-])c2C(=O)c2c([N+](=O)[O-])ccc(O)c21 |  | 48.5 µM (active)
COC(=O)[C@]1(C)CCC[C@@]2(C)[C@H]1CC=C1C=C(C(C)C)CC[C@@H]12 | -23.1% (inactive) | 
C[C@@H]1CC[C@H]2C(C)(C)[C@H]3C[C@@]12CC[C@@]3(C)O | -4.17% (inactive) | 
C=C1C(C)(C)[C@@]2(Cl)C(Cl)[C@]1(Cl)C(Cl)(Cl)C2(Cl)Cl (some centres not stated) | -15.7% (inactive) | 
CC(CN(C)C)CN1c2ccccc2CCc2ccccc21 (configuration not stated) | -0.822% [at 35.3 µM] (inactive) | 
